Among the data in PubChem BioAssay AID651551 (Sanford-Burnham Center for Chemical Genomics, 2012) are inhibition % (higher = more inhibition) values, retold here.

The target of this assay is PEG-3 (UniProt Q6IN02). Kind of assay: GAPDH versus PEG-3 reporter suppression – cell-based, luminescence, counter-screen for PEG-3 promoter inhibitor project, SAR follow-up (AID 651551). The note with it: HeLa PEG-Prom / GAPDH luciferase reporter, 6 or 24 h, run 2, 6 h; at 99 µM (top of the series).
Regarding `CCCn1nc(C(=O)Nc2nc(-c3ccccn3)cs2)c2ccccc2c1=O`, the inhibition % (higher = more inhibition) is 44.6%.
The result for `Cc1nc(NC(=O)c2ccccc2)sc1-c1csc(Nc2ccccc2Cl)n1` reads 7.99%; that for `COc1ccc(Cl)cc1Nc1nc(-c2sc(NC(=O)c3ccccc3)nc2C)cs1`, 42.5%; that for `COc1ccccc1Nc1nc(-c2sc(NC(=O)c3ccco3)nc2C)cs1`, -0.291%.
In the case of `Cc1cc(NC(=O)c2ccccc2C)n(-c2nc3ccccc3[nH]2)n1`, the inhibition % (higher = more inhibition) stood at 41.1%.
Take `CCn1cc(C(=O)NCc2ccco2)c(=O)c2cc(S(=O)(=O)N3CCCC3)ccc21`: the inhibition % (higher = more inhibition) was -0.291%.
The result for `Cc1cc(NC(=O)c2cccc(C)c2C)n(-c2nc3ccccc3[nH]2)n1` reads 16.4%; that for `COCCCNC(=O)c1ccc(Cn2c(=O)c3ccccc3n(Cc3ccccc3C#N)c2=O)cc1`, 23.2%.
The result for `Cc1cc(NC(=O)c2ccccc2)n(-c2nc3ccccc3[nH]2)n1` reads 17.6%.
Regarding `CCn1nc(C(=O)Nc2nc(-c3ccccn3)cs2)c2ccccc2c1=O`, the inhibition % (higher = more inhibition) stood at 39.9%.
In the case of `Cc1nc(NC(=O)c2ccccc2)sc1-c1csc(Nc2ccccc2)n1`, the inhibition % (higher = more inhibition) came out at 5.23%.
Consider `CCCn1nc(C(=O)Nc2nc(-c3ccncc3)cs2)c2ccccc2c1=O`, for which the inhibition % (higher = more inhibition) stood at 7.03%.
As to `Cc1cc(NC(=O)c2ccccc2)n(-c2nc3ccccc3n2C)n1`, the inhibition % (higher = more inhibition) turned out to be 38.3%.
As for `Cc1ccc(Cl)cc1Nc1nc(-c2sc(NC(=O)c3ccco3)nc2C)cs1`, the inhibition % (higher = more inhibition) was determined as 37%.
The result for `COc1ccc(-n2nc(C(=O)NCC(=O)Nc3cccc(OC)c3)c3ccccc3c2=O)cc1` reads 2.47%; that for `O=C(Nc1nc(-c2ccccc2)cs1)c1nn(-c2ccccc2)c(=O)c2ccccc12`, 3.85%; that for `COc1ccc(-n2nc(C(=O)NCC(=O)Nc3ccc(OC)c(OC)c3)c3ccccc3c2=O)cc1`, 13.5%.
`CCCn1nc(C(=O)Nc2nc3ccccc3s2)c2ccccc2c1=O`: the inhibition % (higher = more inhibition) amounted to 21.8%.
Consider `O=C(Nc1nc2ccccc2s1)c1nn(-c2ccccc2)c(=O)c2ccccc12`, for which the inhibition % (higher = more inhibition) was -4.43%.
In the case of `COc1ccc(-n2nc(C(=O)NCC(=O)Nc3cc(OC)c(OC)c(OC)c3)c3ccccc3c2=O)cc1OC` it was 9.37%; in that of `O=C(Nc1nccs1)c1nn(-c2ccccc2)c(=O)c2ccccc12`, 28.7%.
The result for `Cc1cc(NC(=O)c2ccccc2C(F)(F)F)n(-c2nc3ccccc3[nH]2)n1` reads 88.2%; that for `Cc1nc(NC(=O)c2ccccc2)sc1-c1csc(Nc2cccc(Cl)c2C)n1`, 32.8%.
